Source: PubChem
Hits are enriched below; roughly 5.4% of the tested compounds scored in any of these assays.
Sm TGR block – qHTS Assay for the Inhibitors of Schistosoma Mansoni Peroxiredoxins; Schistosoma mansoni thioredoxin glutathione reductase (TGR), Q962Y6; purified TGR, DTNB reduction, TNB absorbance 405 nm; Potency, µM (highest dose often 114 µM), inactives show at the top dose activity change, negative = inhibition, actives largely listed as inhibitors; 360,000 compounds, 3% hits; AID 485364, 2010; active = well fitted inhibition curve with a large enough effect; inconclusive = small, poorly fitted or top-dose-only effect; inactive = no such curve, though single readings can be large or run the other way; also: nearly all actives have a fitted effect of over 60% in size
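Kinetic colorimetric format: TGR-catalysed, NADPH-driven DTNB reduction monitored via TNB absorbance. Enzyme dispensed at 20 nM; compound exposure 15 min at room temperature before reaction start.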
Lassa entry inh – qHTS for Inhibitors of binding or entry into cells for Lassa Virus | Lassa virus pseudotype entry inhibition, cell reporter | Potency, µM (highest dose often 37.9 µM), without a hit: at the top dose activity change, negative = inhibition, usual class: inhibitors | 300,000 compounds, 1.2% hits; calls by dose curve; tested in HEK293 cells; also: nearly all actives have a fitted effect of over 50% in size
Marburg entry inh – qHTS for inhibitors of binding or entry into cells for Marburg Virus; Marburg virus pseudotyped entry inhibition, cell reporter; Potency, µM (top dose mostly 37.8 µM), for inactives: top-dose activity change, negative = inhibition, usual class: inhibitors; 300,000 compounds, 1.8% hits; AID 540276, 2011; calls by dose curve; tested in HEK293 cells
FMDV antiviral – High Throughput Screening for Foot and Mouth Disease Virus Antivirals. FMDV antiviral cell-based qHTS. Potency, µM (titrated, usually from 57.9 µM), inactives show top-dose activity change, negative = inhibition, most hits filed as inhibitors. 410,000 compounds, 1.2% hits. AID 1159524, 2015; calls by dose curve; tested in HEK293T cells; also: read-out not given here; nearly all actives have a fitted effect of over 45% in size
VACV Venus inh – qHTS for Stage-Specific Inhibitors of Vaccinia Orthopoxvirus: Venus Reporter Primary qHTS | Vaccinia virus Venus reporter expression, fluorescence | 330,000 compounds, 0.46% hits | AID 720580, 2013 | Potency, µM (titrated, usually from 36.5 µM), inactives show top-dose activity change, negative = inhibition, actives largely listed as inhibitors; calls by dose curve; tested in A549 cells; also: nearly all actives have a fitted effect of over 30% in size
VACV mCherry inh – qHTS for Stage-Specific Inhibitors of Vaccinia Orthopoxvirus: mCherry Reporter Primary qHTS; 310,000 compounds, 0.63% hits; AID 720579, 2013; Vaccinia virus mCherry reporter infection, fluorescence; Potency, µM (highest dose often 36.5 µM), for the others: top-dose activity change, negative = inhibition, usual class: inhibitors; calls by dose curve; tested in A549 cells; also: nearly all actives have a fitted effect of over 35% in size
* marks the source's active call; other numbers are inactive results; i = inactive; ? = inconclusive; / = not tested or not shown; [ ] = remark or other dose. % is scaled to controls: 0 for no effect and ±100 for the full control effect; potency is read from the fitted curve at half-maximal effect.

SMILES | Sm TGR block | Lassa entry inh | Marburg entry inh | FMDV antiviral | VACV Venus inh | VACV mCherry inh
COc1ccc(C(=O)N/N=C(\C)c2ccc3c(c2)C2C=CCC2C(c2ccccc2)N3)cc1 (configuration not stated) | 10µM* | ? | -5% | -19% | -19% | -14%
COc1ccc(C(CNC(=O)c2ccco2)N2CCOCC2)cc1 (configuration not stated) | -4% | / | / | 20% | / | /
CC(C)(CO)NCc1c(OCc2ccc(Cl)cc2)ccc2ccccc12 | -4% | 2.5µM* | ? | -10% | ? | ?
COc1cccc(OC)c1OC(=O)/C=C/c1ccc(C)o1 | 35µM* | 13%[46.1 µM] | -18%[46.1 µM] | 1% | 0% | -26%
COc1ccc(-c2cc(C)no2)cc1S(=O)(=O)NC(C)C | 12% | -5%[46.1 µM] | / | 52% | -8% | -16%
O=C(Nc1ccc(Cl)cn1)C1CCN(c2ncnc3c2nc2n3CCCCC2)CC1 | 0% | -6%[46.1 µM] | 3.5µM* | ? | ? | -17%
COC(=O)c1cccc(Nc2c(-c3ccc(OC)cc3)nc3nc[nH]n23)c1 | 0% | -6%[46.1 µM] | / | 43% | -22% | ?
CCc1ccc(N(CC(=O)NC2CC2)S(=O)(=O)c2ccc(C)cc2)cc1 | 40µM* | ? | ? | ? | -24% | -26%
Cc1cc(C)cc(NC(=O)C2CCN(S(=O)(=O)c3c(C)noc3/C=C/c3ccco3)CC2)c1 | -2% | 1%[46.1 µM] | 3%[46.1 µM] | -25% | 6% | -3%
COCCn1ccc2c(OCC(=O)NCc3ccc(F)cc3)cccc2c1=O | 16% | ? | / | -20% | -5% | -9%
CSc1ccc(/C=N/NC(=O)c2ccccc2Cl)cc1 | -3% | 8.9µM* | ? | 65% | -23% | -9%
CC(C)[C@@H](OCc1ccccc1)[C@H](C)CO/N=C1/[C@H]2CCn3c(=O)n(-c4ccccc4)c(=O)n3[C@H]2[C@H](O)[C@@H]2O[C@H]12 | / | / | 25%[14.2 µM] | / | / | /
COc1ccc(NC(=O)CC2C(=O)N(c3ccccc3)C(=O)N2CCc2sccc2C)cc1 (configuration not stated) | 8% | ? | -28%[46.1 µM] | 9% | -6% | -8%
CC(=O)c1ccc(NC(=O)C2=CC(c3ccc(C)cc3)=NS(=O)(=O)N2C)cc1 | 3% | -12%[46.1 µM] | ? | ? | -15% | -12%
N#C/C(=C/c1ccc(N2CCOCC2)o1)C(=O)NC1CCCCC1 | 32µM* | / | / | 7% | / | /
Cc1ccc(Nc2ccccc2)cc1 | -4% | 11% | -2%[46.1 µM] | 1% | 1% | -12%
CCOC(=O)CSC1=NN2CCS(=O)(=O)N=C2S1 | 10µM* | 20% | ? | -11% | -10% | 1%
Oc1ccc(COCc2ccc(F)cc2)c2cccnc12 | 35µM* | / | / | / | / | /
O=C(/C=C/c1ccc([N+](=O)[O-])cc1)Nc1ncc([N+](=O)[O-])s1 | 0% | ? | 5.8µM* | -72% | / | /
Cc1ccc(NC(=O)CN2CCCN(Cc3cc(C)ccc3C)S2(=O)=O)c(Cl)c1 | -1% | 23%[46.1 µM] | / | -22% | -11% | -14%
Cc1cccc(NS(=O)(=O)c2ccc(C)c(C(=O)OCC(=O)Nc3cc(C)on3)c2)c1 | 1% | 4.5µM* | ? | 25% | 9% | 22µM*
CC(=O)N1CCc2cc(Br)cc(S(=O)(=O)N3CCC(C(=O)Nc4cccc(C)c4C)CC3)c21 | -3% | 16%[46.1 µM] | 4%[46.1 µM] | 0% | -12% | -17%
CCOC(=O)NC1(Nc2cccc(Cl)c2)Oc2ccccc2O1 | 50µM* | ? | ? | 10% | ? | ?
O=c1[nH]c(O)c(/C=C2\C=Nc3ccc(OCc4ccccc4)cc32)c(=O)[nH]1 | ? | -21%[46.1 µM] | ? | -22% | -9% | -2%
COc1ccc(-c2nnc3n2N(C(C)=O)C(c2ccc(Cl)c(Cl)c2)=C(C(C)=O)S3)cc1 | 0% | ? | / | -14% | ? | ?
SMILES | Sm TGR block | Lassa entry inh | Marburg entry inh | FMDV antiviral | VACV Venus inh | VACV mCherry inh
O=C(CCN1CCN(C(c2ccccc2)c2ccccc2)CC1)N/N=C/c1ccc(O)cc1O | -8% | ? | ? | -23% | ? | 20µM*
COc1ccc(S(=O)(=O)N=C2C=C(C)C(=O)C(C)=C2)cc1 | 32µM* | ? | -1% | 40% | / | /
CN(C)c1ccc(/C=C/c2cc(/C=C/c3ccc(N(C)C)cc3)c3ccccc3n2)cc1 | / | / | / | / | 61% | -13%
CCOc1ccc(CN2CCc3nc(N4CCN(c5ccccc5OC)CC4)ncc3C2)cc1OC | 0% | ? | / | 20µM* | ? | ?
CC(=O)SC1CC(=O)N(c2c(C)cccc2C)C1=O (configuration not stated) | 14µM* | -9%[46.1 µM] | 2%[46.1 µM] | -15% | -10% | ?
CCN(C(=S)Nc1cc(S(=O)(=O)N2CCOCC2)ccc1Cl)c1cccc2ccccc12 | -14% | 1% | -4% | -9% | 4% | -2%
COc1cc(OC)c(C(=O)O/N=C(\N)c2ccccn2)cc1OC | 1% | / | / | 57% | -19% | i
COc1ccc(/C=C/C(=O)Nc2ccc3nc(N4CCC(C)CC4)cc(C)c3c2)cc1OC | 0% | ? | 10µM* | -13% | -14%[7.34 µM] | -22%[7.34 µM]
Brc1ccc(-c2ccc(CNCc3ccccn3)o2)cc1 | 40µM* | / | / | 0% | / | /
CCCCOc1ccc(NC(=O)Cn2nnnc2-c2ccccc2F)cc1 | 0% | -23%[46.1 µM] | 3%[46.1 µM] | -9% | 2% | 1%
O=C(COc1ccc2ccccc2c1)NC1CC(=O)N(c2ccccc2)C1 (configuration not stated) | 4% | 10%[46.1 µM] | / | -13% | 0%[7.34 µM] | -2%[7.34 µM]
